For 26 compounds, activity (quench increase) results are on record in PubChem BioAssay AID720511 (Broad Institute, 2013).

About 1,300 (0.37%) of roughly 350,000 compounds were called active. Only a selection was taken, and actives are over-represented in it overall. A number with no mark means an inactive call.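 The calls were made as follows: active = mean added fluorescence quench of at least 8% versus neutral control, with both replicates also reaching 8%; inconclusive = only one of the mean or replicate conditions met; inactive = mean below 8% and not both replicates reaching 8%.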

This assay can be described thus: F508del CFTR correction, initial screen, CFBE line, single point (AID 720511).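 Also: cells transiently co-express mutant CFTR-F508del with the halide-sensitive YFP; corrector assay measuring rescue of mutant channel to the surface after 24 h compound exposure.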 Conditions: CFBE cells, YFP halide quenching, at 7.58 µM, stronger effect = higher value, % fluorescence drop versus neutral controls, stimulated with forskolin plus potentiator P3.
For the compound `CO[C@H]1CN(C)C(=O)c2cc(NC(C)=O)ccc2OC[C@H](C)N(C(=O)C2CC2)C[C@H]1C`, the activity (quench increase) is 4.09%.

Regarding `Cc1cccc(CNS(=O)(=O)c2ccc(-c3cnc(C4CC4)o3)cc2)c1`, the activity (quench increase) is 2.12%. Turning to `C[C@H](CO)N1C[C@H](C)[C@@H](CN(C)C(=O)C2CC2)Oc2ncc(-c3cccc(C#N)c3)cc2C1=O`, the activity (quench increase) was 0.111%. `COc1ccccc1-c1cc(NC(C)=O)c2ncc(-c3ccc(F)cc3)n2c1`: the activity (quench increase) is 3.05%. As for `Cc1cc(C)c(/C=C2\C(=O)Nc3ccccc32)[nH]1`, the activity (quench increase) was 10.3% (active).

Regarding `O=C(c1ccccn1)N1CC[C@@H]2[C@H]1c1cc(-c3ccccc3)ccc1N[C@@H]2CO`, the activity (quench increase) is -1.72%. With `COc1cccc(-c2cnc3c(NC(C)=O)cc(-c4cccc(NC(C)=O)c4)cn23)c1`, the activity (quench increase) was -0.356%. In the case of `COc1ccc(C#Cc2ccc3c(c2)[C@]2(C(=O)N3)[C@H](C(=O)N3CCc4cc(OC)c(OC)cc4C3)[C@H]3C(=O)O[C@H](c4ccccc4)[C@H](c4ccccc4)N3[C@@H]2c2ccc(O)cc2)cc1`, the activity (quench increase) was -2.79%.

Consider `COC(=O)COc1cccc2c(=O)n(CC(=O)NCCc3ccc(OC)c(OC)c3)ccc12`, for which the activity (quench increase) is -1.22%. On to `CCOC(=O)C1CSCCS(=O)(=O)N1Cc1ccc(Cl)cc1` (stereo unspecified), for which the activity (quench increase) was -1.25%. With `CCOc1ccccc1CNS(=O)(=O)c1cc(-c2cc(C)no2)ccc1C`, the activity (quench increase) was -0.998%.

`COc1ccc(S(=O)(=O)N(C)C[C@H]2Oc3ccc(NS(=O)(=O)c4ccc(C)cc4)cc3CC(=O)N([C@@H](C)CO)C[C@@H]2C)cc1`: the activity (quench increase) is -1.33%. `Cc1ccccc1-c1ccc([C@H]2[C@H]3CN(S(=O)(=O)c4ccc(F)cc4)CCCCN3[C@H]2CO)cc1`: the activity (quench increase) is -0.288%. Next, `COc1cc(OC)cc(C(=O)N[C@H](C(=O)Nc2nc3ccccc3[nH]2)C(C)C)c1`: 13.5% (active); `COc1cccc(NC(=O)COc2cc(C)cc3oc(=O)cc(C)c23)c1`: 2.8%.

With `C/C(=N\Nc1ccc(Cl)nn1)c1ccccc1O`, the activity (quench increase) is -2.03%. Next, `COc1cc(OC)cc(C(=O)N[C@H](C(=O)NNC(=O)c2ccc(Br)cc2)C(C)C)c1`: -1.77%; `O=C(C[C@H]1C[C@@H]2c3cc(NC(=O)CC4CC4)ccc3O[C@@H]2[C@H](CO)O1)NCc1ccccn1`: -1.26%. With `COc1ccc(/C=C2\N=C3CCCN3C2=O)cc1`, the activity (quench increase) is -1.7%. Next, `O=C(C[C@H]1C[C@@H]2c3cc(NC(=O)c4ccc5c(c4)OCO5)ccc3O[C@@H]2[C@@H](CO)O1)NCCN1CCCCC1`: 0.031%; `COc1ccc2c3c(n(C)c2c1)[C@@H](CO)N(Cc1ccncc1)CC31CN(C(=O)Nc2cccc(F)c2)C1`: -1.9%. In the case of `CC1CCCCN1CCCNc1ccc(C(CC(N)=O)NC(=O)c2ccccc2)cc1[N+](=O)[O-]` (stereo unspecified) it was -1.78%; in that of `CCN(CC)c1ccc(/C=N/NC(=O)c2cnccn2)c(O)c1`, 19.1% (active).

With `CCS(=O)(=O)N1CC(=O)N2[C@H](CO)[C@@H](c3ccc(C#Cc4cccc(F)c4)cc3)[C@@H]2C1`, the activity (quench increase) was 7.13%. For the compound `C[C@@H]1CN([C@H](C)CO)C(=O)c2cccc(NC(=O)Nc3ccccc3)c2O[C@@H]1CN(C)C(=O)NC1CCCCC1`, the activity (quench increase) is -1.15%. Next, `CC(=O)Nc1ccc(Nc2c3ccccc3nc3ccccc23)cc1`: 10.8% (active).
